# Data taken from PubChem BioAssay (NCI).
# About 79,000 compounds went through this panel and 15% of them were active in at least one assay; those are over-represented in the sample as a whole. A number with no mark means an inactive call. Calls of active or inactive are those of the source. No stated cut-off is given here; in the data, active means growth inhibition above about 70%; inactive means the rest.
# Columns and labels:
# [1] = NCI Yeast Anticancer Drug Screen. Data for the rad52 strain (AID 147);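 further: 0% = growth of vehicle-treated control cultures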; settings: S. cerevisiae rad52 mutant growth inhibition, hits give high values
# Method in brief: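 Yeast strain carrying a DNA damage repair alteration was exposed to test compounds. Growth inhibition was measured relative to vehicle-treated controls.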
# [2] = NCI Yeast Anticancer Drug Screen. Data for the wt1 strain (AID 149);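 further: 0% = growth of vehicle-treated wt1 cultures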; settings: S. cerevisiae wt1 strain (SPY 50644) growth inhibition, hits give high values
# Method in brief: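 Readout: yeast growth inhibition, normalised to vehicle controls, in the wt1 strain exposed to test compounds.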
# [3] = NCI Yeast Anticancer Drug Screen. Data for the rad50EPP+ strain (AID 151);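 further: 0% = growth of vehicle-treated control cultures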; settings: S. cerevisiae rad50 mutant strain, hits give high values
# Method in brief: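 Yeast strain carrying rad50 alteration (rad50EPP+) exposed to compounds; growth inhibition measured relative to vehicle-treated controls.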
# [4] = NCI Yeast Anticancer Drug Screen. Data for the mgt1 strain (AID 153); settings: S. cerevisiae mgt1 mutant growth inhibition, hits give high values
# Method in brief: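 Yeast mgt1 strain (DNA repair/cell-cycle alteration panel) exposed to compounds; growth inhibition measured relative to vehicle-treated controls.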
# [5] = NCI Yeast Anticancer Drug Screen. Data for the rad50 strain (AID 155);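 further: 0% = growth of vehicle-only cultures of the same strain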; settings: S. cerevisiae rad50 strain growth inhibition, hits give high values
# Method in brief: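 Compounds were tested on a yeast strain with an engineered DNA damage repair alteration; the reported value is growth inhibition normalised to vehicle treatment.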
# [6] = NCI Yeast Anticancer Drug Screen. Data for the mec2-1 strain (AID 157); settings: S. cerevisiae mec2-1 strain, hits give high values
# Method in brief: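 mec2-1 yeast strain, carrying an alteration in DNA damage repair or cell cycle control, was exposed to compounds; growth inhibition was measured relative to vehicle-treated controls.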
# [7] = NCI Yeast Anticancer Drug Screen. Data for the rad14 strain (AID 159);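 further: 0% = growth of vehicle-treated control cultures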; settings: S. cerevisiae rad14 strain growth inhibition, hits give high values
# Method in brief: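 Compound-treated yeast with a defined DNA-repair lesion; growth inhibition normalised to vehicle-treated cultures.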
# [8] = NCI Yeast Anticancer Drug Screen. Data for the sgs1 mgt1 strain (AID 161);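 further: 0% = growth of cultures given vehicle only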; settings: S. cerevisiae sgs1 mgt1 strain, hits give high values
# Method in brief: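 Compounds are added to genetically altered yeast, and growth is compared with cultures given vehicle alone to give percent inhibition.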
# [9] = NCI Yeast Anticancer Drug Screen. Data for the CLN2oe strain (AID 163);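 further: 0% = growth of vehicle-only control cultures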; settings: S. cerevisiae CLN2oe strain, hits give high values
# Method in brief: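 Yeast cells carrying a defined cell-cycle control alteration were exposed to test compounds. Growth inhibition was scored against vehicle-treated control cultures.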
# [10] = NCI Yeast Anticancer Drug Screen. Data for the cln2 rad14 strain (AID 165);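 further: 0% = growth equal to vehicle treated cultures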; settings: S. cerevisiae cln2 rad14 strain, hits give high values
# Method in brief: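 Yeast carrying cln2 and rad14 alterations (cell cycle control and DNA damage repair) were exposed to compounds. Growth inhibition was measured against vehicle-treated controls.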
# [11] = NCI Yeast Anticancer Drug Screen. Data for the bub3 strain (AID 167); settings: S. cerevisiae bub3 mutant strain, hits give high values
# Method in brief: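 Growth of a checkpoint-deficient yeast mutant is measured after compound exposure. Values represent inhibition relative to vehicle.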
# [12] = NCI Yeast Anticancer Drug Screen. Data for the wt2 strain (AID 169);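 further: 0% = growth of vehicle-treated yeast cultures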; settings: S. cerevisiae wt2 strain growth inhibition, hits give high values
# Method in brief: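 Yeast cells were exposed to test compounds, and growth inhibition was measured relative to vehicle-treated controls.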
# [13] = NCI Yeast Anticancer Drug Screen. Data for the mlh1 strain (AID 171);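 further: 0% = growth of vehicle-treated control cultures of the same strain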; settings: S. cerevisiae mlh1 strain growth inhibition, hits give high values
# Method in brief: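 Yeast carrying a defined genetic alteration in DNA damage repair or cell cycle control were exposed to test compounds. Growth inhibition was measured relative to vehicle-treated controls.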
# [14] = NCI Yeast Anticancer Drug Screen. Data for the sgs1 strain (AID 173);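 further: 0% = growth of vehicle-only control cultures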; settings: S. cerevisiae sgs1 mutant, hits give high values
# Method in brief: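 Yeast mutant strains carrying defined defects in DNA damage repair or cell cycle control were exposed to test compounds. Growth inhibition was scored against vehicle-treated controls.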
# [15] = NCI Yeast Anticancer Drug Screen. Data for the mlh1 rad18 strain (AID 175); settings: S. cerevisiae mlh1 rad18 strain growth inhibition, hits give high values
# Method in brief: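 Growth inhibition of the yeast strain was measured after compound exposure and expressed relative to vehicle-treated controls. The strain carries defined defects in DNA damage repair.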
# [16] = NCI Yeast Anticancer Drug Screen. Data for the rad18 strain (AID 177); settings: S. cerevisiae rad18 mutant growth inhibition, hits give high values
# Method in brief: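 Yeast carrying a defined DNA damage repair alteration were exposed to compounds. Growth inhibition was expressed relative to vehicle-treated controls.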
# [17] = at 5.0 µM (retest, dose inferred, filed as 0.5)
# [18] = at 50.0 µM (retest, dose inferred, filed as 5.0)
compound,measurement,setting,value
CCN(CC)CC(O)c1ccc2ccc3ccccc3c2c1 (stereo unspecified),growth inhibition,[1]; at 1.2 µM,3%
same,growth inhibition,[1]; at 3.7 µM,7%
same,growth inhibition,[1]; at 11.0 µM,14%
same,growth inhibition,[1]; at 33.0 µM,14%
same,growth inhibition,[1]; at 100.0 µM,46%
same,growth inhibition,[2]; at 1.2 µM,4%
same,growth inhibition,[2]; at 3.7 µM,10%
same,growth inhibition,[2]; at 11.0 µM,18%
same,growth inhibition,[2]; at 33.0 µM,16%
same,growth inhibition,[2]; at 100.0 µM,19%
same,growth inhibition,[3]; at 1.2 µM,-1%
same,growth inhibition,[3]; at 3.7 µM,1%
same,growth inhibition,[3]; at 11.0 µM,2%
same,growth inhibition,[3]; at 33.0 µM,-1%
same,growth inhibition,[3]; at 100.0 µM,-11%
same,growth inhibition,[4]; at 1.2 µM,2%
same,growth inhibition,[4]; at 3.7 µM,4%
same,growth inhibition,[4]; at 11.0 µM,6%
same,growth inhibition,[4]; at 33.0 µM,21%
same,growth inhibition,[4]; at 100.0 µM,59%
same,growth inhibition,[5]; at 1.2 µM,6%
same,growth inhibition,[5]; at 3.7 µM,10%
same,growth inhibition,[5]; [17],-1%
same,growth inhibition,[5]; at 11.0 µM,15%
same,growth inhibition,[5]; at 33.0 µM,10%
same,growth inhibition,[5]; [18],52%
same,growth inhibition,[5]; at 50.0 µM,70.9% (active)
same,growth inhibition,[5]; at 100.0 µM,39%
same,growth inhibition,[6]; at 1.2 µM,3%
same,growth inhibition,[6]; at 3.7 µM,7%
same,growth inhibition,[6]; [17],15%
same,growth inhibition,[6]; at 11.0 µM,11%
same,growth inhibition,[6]; at 33.0 µM,15%
same,growth inhibition,[6]; [18],20%
same,growth inhibition,[6]; at 50.0 µM,37.4%
same,growth inhibition,[6]; at 100.0 µM,33%
same,growth inhibition,[7]; at 1.2 µM,7%
same,growth inhibition,[7]; at 3.7 µM,23%
same,growth inhibition,[7]; at 11.0 µM,35%
same,growth inhibition,[7]; at 33.0 µM,28%
same,growth inhibition,[7]; at 100.0 µM,70% (active)
same,growth inhibition,[8]; [17],16%
same,growth inhibition,[8]; [18],7%
same,growth inhibition,[8]; at 50.0 µM,42.7%
same,growth inhibition,[9]; at 1.2 µM,0%
same,growth inhibition,[9]; at 3.7 µM,5%
same,growth inhibition,[9]; at 11.0 µM,15%
same,growth inhibition,[9]; at 33.0 µM,35%
same,growth inhibition,[9]; at 100.0 µM,57%
same,growth inhibition,[10]; [17],-22%
same,growth inhibition,[10]; [18],-22%
same,growth inhibition,[10]; at 50.0 µM,32%
same,growth inhibition,[11]; at 1.2 µM,1%
same,growth inhibition,[11]; at 3.7 µM,4%
same,growth inhibition,[11]; [17],10%
same,growth inhibition,[11]; at 11.0 µM,-20%
same,growth inhibition,[11]; at 33.0 µM,43%
same,growth inhibition,[11]; [18],71% (active)
same,growth inhibition,[11]; at 50.0 µM,65.2%
same,growth inhibition,[11]; at 100.0 µM,45%
same,growth inhibition,[12]; at 1.2 µM,2%
same,growth inhibition,[12]; at 3.7 µM,8%
same,growth inhibition,[12]; at 11.0 µM,17%
same,growth inhibition,[12]; at 33.0 µM,21%
same,growth inhibition,[12]; at 100.0 µM,36%
same,growth inhibition,[13]; at 1.2 µM,8%
same,growth inhibition,[13]; at 3.7 µM,8%
same,growth inhibition,[13]; at 11.0 µM,16%
same,growth inhibition,[13]; at 33.0 µM,16%
same,growth inhibition,[13]; at 100.0 µM,40%
same,growth inhibition,[14]; at 1.2 µM,8%
same,growth inhibition,[14]; at 3.7 µM,17%
same,growth inhibition,[14]; at 11.0 µM,34%
same,growth inhibition,[14]; at 33.0 µM,48%
same,growth inhibition,[14]; at 100.0 µM,64%
same,growth inhibition,[15]; [17],3%
same,growth inhibition,[15]; [18],19%
same,growth inhibition,[15]; at 50.0 µM,51.1%
same,growth inhibition,[16]; at 1.2 µM,17%
same,growth inhibition,[16]; at 3.7 µM,22%
same,growth inhibition,[16]; at 11.0 µM,27%
same,growth inhibition,[16]; at 33.0 µM,38%
same,growth inhibition,[16]; at 100.0 µM,59%
Cc1ccc(S(=O)(=O)NCCSS(=O)(=O)c2ccc(C)cc2)cc1,growth inhibition,[1]; at 1.2 µM,18%
same,growth inhibition,[1]; at 3.7 µM,31%
same,growth inhibition,[1]; at 11.0 µM,38%
same,growth inhibition,[1]; at 33.0 µM,98% (active)
same,growth inhibition,[1]; at 100.0 µM,95% (active)
same,growth inhibition,[2]; at 1.2 µM,6%
same,growth inhibition,[2]; at 3.7 µM,8%
same,growth inhibition,[2]; at 11.0 µM,28%
same,growth inhibition,[2]; at 33.0 µM,99% (active)
same,growth inhibition,[2]; at 100.0 µM,95% (active)
same,growth inhibition,[3]; at 1.2 µM,-14%
same,growth inhibition,[3]; at 3.7 µM,6%
same,growth inhibition,[3]; at 11.0 µM,64%
same,growth inhibition,[3]; at 33.0 µM,91% (active)
same,growth inhibition,[3]; at 100.0 µM,96% (active)
same,growth inhibition,[4]; at 1.2 µM,-13%
same,growth inhibition,[4]; at 3.7 µM,-8%
same,growth inhibition,[4]; at 11.0 µM,3%
same,growth inhibition,[4]; at 33.0 µM,98% (active)
same,growth inhibition,[4]; at 100.0 µM,94% (active)
same,growth inhibition,[5]; at 1.2 µM,9%
same,growth inhibition,[5]; at 3.7 µM,6%
same,growth inhibition,[5]; [17],36%
same,growth inhibition,[5]; at 11.0 µM,17%
same,growth inhibition,[5]; at 33.0 µM,98% (active)
same,growth inhibition,[5]; [18],95% (active)
same,growth inhibition,[5]; at 50.0 µM,88.7% (active)
same,growth inhibition,[5]; at 100.0 µM,93% (active)
same,growth inhibition,[6]; at 1.2 µM,-2%
same,growth inhibition,[6]; at 3.7 µM,-13%
same,growth inhibition,[6]; [17],-24%
same,growth inhibition,[6]; at 11.0 µM,7%
same,growth inhibition,[6]; at 33.0 µM,98% (active)
same,growth inhibition,[6]; [18],96% (active)
same,growth inhibition,[6]; at 50.0 µM,93% (active)
same,growth inhibition,[6]; at 100.0 µM,96% (active)
same,growth inhibition,[7]; at 1.2 µM,-10%
same,growth inhibition,[7]; at 3.7 µM,-15%
same,growth inhibition,[7]; at 11.0 µM,-6%
same,growth inhibition,[7]; at 33.0 µM,98% (active)
same,growth inhibition,[7]; at 100.0 µM,92% (active)
same,growth inhibition,[8]; [17],7%
same,growth inhibition,[8]; [18],95% (active)
same,growth inhibition,[8]; at 50.0 µM,91% (active)
same,growth inhibition,[9]; at 1.2 µM,-29%
same,growth inhibition,[9]; at 3.7 µM,-16%
same,growth inhibition,[9]; at 11.0 µM,-6%
same,growth inhibition,[9]; at 33.0 µM,96% (active)
same,growth inhibition,[9]; at 100.0 µM,93% (active)
same,growth inhibition,[10]; [17],20%
same,growth inhibition,[10]; [18],96% (active)
same,growth inhibition,[10]; at 50.0 µM,87.2% (active)
same,growth inhibition,[11]; at 1.2 µM,-14%
same,growth inhibition,[11]; at 3.7 µM,-29%
same,growth inhibition,[11]; [17],30%
same,growth inhibition,[11]; at 11.0 µM,-4%
same,growth inhibition,[11]; at 33.0 µM,98% (active)
same,growth inhibition,[11]; [18],97% (active)
same,growth inhibition,[11]; at 50.0 µM,88.8% (active)
same,growth inhibition,[11]; at 100.0 µM,94% (active)
same,growth inhibition,[12]; at 1.2 µM,-14%
same,growth inhibition,[12]; at 3.7 µM,-17%
same,growth inhibition,[12]; at 11.0 µM,-1%
same,growth inhibition,[12]; at 33.0 µM,97% (active)
same,growth inhibition,[12]; at 100.0 µM,94% (active)
same,growth inhibition,[13]; at 1.2 µM,-27%
same,growth inhibition,[13]; at 3.7 µM,-34%
same,growth inhibition,[13]; at 11.0 µM,-14%
same,growth inhibition,[13]; at 33.0 µM,98% (active)
same,growth inhibition,[13]; at 100.0 µM,94% (active)
same,growth inhibition,[14]; at 1.2 µM,20%
same,growth inhibition,[14]; at 3.7 µM,21%
same,growth inhibition,[14]; at 11.0 µM,45%
same,growth inhibition,[14]; at 33.0 µM,99% (active)
same,growth inhibition,[14]; at 100.0 µM,96% (active)
same,growth inhibition,[15]; [17],10%
same,growth inhibition,[15]; [18],95% (active)
same,growth inhibition,[15]; at 50.0 µM,88.7% (active)
same,growth inhibition,[16]; at 1.2 µM,-2%
same,growth inhibition,[16]; at 3.7 µM,6%
same,growth inhibition,[16]; at 11.0 µM,12%
same,growth inhibition,[16]; at 33.0 µM,99% (active)
same,growth inhibition,[16]; at 100.0 µM,94% (active)
